This note sets out measurements from the supplement of paper PMC6555819.

One experiment has as its system PPARa:RXRa (NR concentration 270 nM, RXRa partner concentration 90 nM). Briefly: PBM binding z-score (relative to random genomic background probes); higher = stronger binding; sequences stand for … in GC…GCGATTGACAGCGTAGAATGAAGG
Summed up: (§1)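 The probes on custom Agilent 4×180K protein-binding microarrays were double-stranded, with 34-nt variable regions bearing direct-repeat seeds, single-nucleotide variants, half-site ablations and random human genomic background sequences. Incubation lasted 1 h with ligand-free nuclear receptor dimers in PBS pH 7.4, 2% milk, 0.02% Triton X-100, 1 mM DTT, 0.2 mg/mL BSA and 0.4 mg/ml salmon testes DNA. Antibodies against each partner (one per run) detected bound dimers, and fluorescence scans were regression-normalized. Binding z-scores take the random background probes as reference.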
As to CCGACTGGGGCATAAGGTTACTATAAGCCAGCCC, the PBM binding z-score was found to be 1.63.

For CTCGAAAGGTCGGTTGAGGTGAGTACACGGATAA, the PBM binding z-score amounted to 2.77.

In turn, AATACAGGGTCACTATGCCAGAGTAGGTACGAAT gave a PBM binding z-score of 5.44.

The sequence TAGCCTAGGTCAGATCGGGCCTGTATACGCTATA had a PBM binding z-score of 1.49.

For TATACAGGGTCAAAGGCCAGGGTACGAATGTCGA, the PBM binding z-score is 6.27.

For TCTAGTTGGTCACGGAGGTCACACTCGACGGGTA, the PBM binding z-score amounted to 3.75.

The sequence AGTTAAAGTTCACTAGGTAACGTAAGATTCAGCT showed a PBM binding z-score of 4.57.

CCTTACGGGTCACTGACAGGTTATACCATTTGGA gave a PBM binding z-score of 5.07.

As to ACCGAAAGGTCGTGAGGTGAGTATACAGAAAGGC, the PBM binding z-score worked out at 5.29.

The sequence CGTCCAAGGTGAAGGTCAGTGAAAGAGACTCGAA registered a PBM binding z-score of 3.04.

The sequence ATCTCTAGGTAGGACTCAGTTCAGTGAAGAACGC registered a PBM binding z-score of 0.278.

In turn, ACTATTAGTTGAGACGACGGCAACCGATAGGTTG showed a PBM binding z-score of -0.603.

In turn, ATCACTAGGTAAGACTCAGTTCAGTGAAGAACGC returned a PBM binding z-score of 0.147.

Consider TCATATAGGTAAATGCTAGGTGTAAGTCCGATCT, for which the PBM binding z-score was 1.05.

With CTCGAAAGGTCGTGCTCAGGTGGGTATACCAAAC, the PBM binding z-score is 4.5.

AGAATGAGCTTATTAAGATCAGGGAATTGCGGTC gave a PBM binding z-score of -0.52.

TCTCGGAGGACACGACAGGTCAGAGCTCGACATC returned a PBM binding z-score of 1.4.

TCTTGTAGATCAGGCAGGTTAAGAAAGCCTGAGT: the PBM binding z-score is 0.43.

The sequence GATACAGGGTCAGCTAGAGGCCAAAGTATGGAAA registered a PBM binding z-score of 4.59.

The sequence CCTATTAGTTGACCATAAGGGTAACCGAAGCTCG yielded a PBM binding z-score of 0.678.

Sequence ATCTCTAGGTAAAGATAGTTCAGTGGATGCAAAT displayed a PBM binding z-score of 0.29.

The sequence CAGCCTAGGTCAGTGCCAGTATAGGAGGAACGTT had a PBM binding z-score of 1.17.

As for CGAACTAGGTCATTGACAGGACAGAGAATAGTAA, the PBM binding z-score was 4.71.

CGCACGAGGGCATGAGTTGATAGCAAATGCCGAT yielded a PBM binding z-score of 1.1.

ACAGACAGGTGAGTGAAGATAACTCAGCTGGACG: the PBM binding z-score was -0.453.

For the sequence GCGACTGGGGCATCCGCAGGTTACCATAACTTAA, the PBM binding z-score came to 1.06.

ACTAGCAGGCCAAGTGTGGGTCACTCAAACAAAG returned a PBM binding z-score of 2.19.

Take GATACAGGGTCAAGGCGAGAGTACGCGTATTGAT: the PBM binding z-score was 5.39.

In the case of ACAGACAGGTGAGTAAAGGTAACTCAGCTGGACG, the PBM binding z-score stood at 0.95.

Regarding ACTAGTTGGTCAGCTGAGGTCACCCACAATTCGG, the PBM binding z-score was found to be 3.63.

On to CCGAGTGGGGCAAGGTTACCATAACGCACAGCCA, for which the PBM binding z-score was found to be 1.78.

With CAAACTAGGTCAAGAGGTCAAAATCCGCTTCCCG, the PBM binding z-score came to 6.65.

Sequence CCGACTTGGGCATAAGGTTACCATAAGCCAGCCC registered a PBM binding z-score of 0.631.

The sequence CGTTACGGGTCACTGACAGGTTATAGCATTTGGA registered a PBM binding z-score of 5.54.

Consider CGAGCTAGGTCATCCAGGACAGTGAATACATTGA, for which the PBM binding z-score came to 3.54.

Sequence CCTAGTTGGTCAAGTTCACACACGCTATAGGTAC displayed a PBM binding z-score of 2.19.

Regarding CGTCCAAGGTCATAGGAGGTCAGTGTAGACAGAT, the PBM binding z-score stood at 5.83.

Regarding CCTAGTTGGTCAGCAGGTCACACACCGGATATGA, the PBM binding z-score was 2.85.

CGTCCAAGGCCAGCAGGTCAGTGAAAGCGACGTG returned a PBM binding z-score of 0.83.

TCTATTATTTGATTAGGGCAACCGAAACAGCGGA had a PBM binding z-score of 1.34.

In a further experiment the test system is PPARg:RXRa (NR concentration 180 nM, RXRa partner concentration 90 nM). The experiment is described as above. The method in brief: as §1
For the sequence CCGACTGGGGCATAAGGTTACTATAAGCCAGCCC, the PBM binding z-score amounted to 2.33.

Sequence CTCGAAAGGTCGGTTGAGGTGAGTACACGGATAA registered a PBM binding z-score of 0.546.

Sequence AATACAGGGTCACTATGCCAGAGTAGGTACGAAT had a PBM binding z-score of 6.37.

Take TAGCCTAGGTCAGATCGGGCCTGTATACGCTATA: the PBM binding z-score was determined as 0.482.

In turn, TATACAGGGTCAAAGGCCAGGGTACGAATGTCGA showed a PBM binding z-score of 8.53.

The sequence TCTAGTTGGTCACGGAGGTCACACTCGACGGGTA registered a PBM binding z-score of 2.84.

On to AGTTAAAGTTCACTAGGTAACGTAAGATTCAGCT, for which the PBM binding z-score was 6.24.

CCTTACGGGTCACTGACAGGTTATACCATTTGGA gave a PBM binding z-score of 4.22.

Sequence ACCGAAAGGTCGTGAGGTGAGTATACAGAAAGGC gave a PBM binding z-score of 3.99.

Sequence CGTCCAAGGTGAAGGTCAGTGAAAGAGACTCGAA came in with a PBM binding z-score of 2.5.

The sequence ATCTCTAGGTAGGACTCAGTTCAGTGAAGAACGC showed a PBM binding z-score of 0.171.

ACTATTAGTTGAGACGACGGCAACCGATAGGTTG showed a PBM binding z-score of 0.568.

On to ATCACTAGGTAAGACTCAGTTCAGTGAAGAACGC, for which the PBM binding z-score is 0.394.

For the sequence TCATATAGGTAAATGCTAGGTGTAAGTCCGATCT, the PBM binding z-score stood at 0.749.

Regarding CTCGAAAGGTCGTGCTCAGGTGGGTATACCAAAC, the PBM binding z-score stood at 2.17.

AGAATGAGCTTATTAAGATCAGGGAATTGCGGTC showed a PBM binding z-score of 0.00552.

Take TCTCGGAGGACACGACAGGTCAGAGCTCGACATC: the PBM binding z-score was found to be 0.559.

The sequence TCTTGTAGATCAGGCAGGTTAAGAAAGCCTGAGT yielded a PBM binding z-score of -0.505.

With GATACAGGGTCAGCTAGAGGCCAAAGTATGGAAA, the PBM binding z-score turned out to be 3.94.

Turning to CCTATTAGTTGACCATAAGGGTAACCGAAGCTCG, the PBM binding z-score was determined as 0.317.

Take ATCTCTAGGTAAAGATAGTTCAGTGGATGCAAAT: the PBM binding z-score was 0.474.

In turn, CAGCCTAGGTCAGTGCCAGTATAGGAGGAACGTT showed a PBM binding z-score of 0.469.

As to CGAACTAGGTCATTGACAGGACAGAGAATAGTAA, the PBM binding z-score stood at 7.41.

As for CGCACGAGGGCATGAGTTGATAGCAAATGCCGAT, the PBM binding z-score is 0.947.

Take ACAGACAGGTGAGTGAAGATAACTCAGCTGGACG: the PBM binding z-score came to 0.887.

As for GCGACTGGGGCATCCGCAGGTTACCATAACTTAA, the PBM binding z-score is 0.756.

In turn, ACTAGCAGGCCAAGTGTGGGTCACTCAAACAAAG gave a PBM binding z-score of 0.66.

GATACAGGGTCAAGGCGAGAGTACGCGTATTGAT came in with a PBM binding z-score of 5.7.

As to ACAGACAGGTGAGTAAAGGTAACTCAGCTGGACG, the PBM binding z-score came out at 1.25.

ACTAGTTGGTCAGCTGAGGTCACCCACAATTCGG came in with a PBM binding z-score of 1.42.

Turning to CCGAGTGGGGCAAGGTTACCATAACGCACAGCCA, the PBM binding z-score is 2.73.

The sequence CAAACTAGGTCAAGAGGTCAAAATCCGCTTCCCG came in with a PBM binding z-score of 9.69.

As to CCGACTTGGGCATAAGGTTACCATAAGCCAGCCC, the PBM binding z-score was 0.738.

In turn, CGTTACGGGTCACTGACAGGTTATAGCATTTGGA showed a PBM binding z-score of 4.6.

Consider CGAGCTAGGTCATCCAGGACAGTGAATACATTGA, for which the PBM binding z-score stood at 2.6.

The sequence CCTAGTTGGTCAAGTTCACACACGCTATAGGTAC yielded a PBM binding z-score of 1.3.

CGTCCAAGGTCATAGGAGGTCAGTGTAGACAGAT: the PBM binding z-score amounted to 5.64.

The sequence CCTAGTTGGTCAGCAGGTCACACACCGGATATGA gave a PBM binding z-score of 2.27.

With CGTCCAAGGCCAGCAGGTCAGTGAAAGCGACGTG, the PBM binding z-score is -0.215.

As for TCTATTATTTGATTAGGGCAACCGAAACAGCGGA, the PBM binding z-score amounted to 0.291.
